EP2 antag – blocks the human prostaglandin E2 receptor EP2. P43116. C6 glioma cells expressing human EP2, cAMP TR-FRET; cells stimulated with saturating PGE2. inhibition, % at 25 µM. 0.52% of 260,000 active;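 active = percent inhibition above 40 after rounding to a whole number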;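 note: rat C6 glioma host cells with rolipram phosphodiesterase inhibitor present; the protocol text gives 20 µM as final concentration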
EP2 mod – modulators of human EP2 prostaglandin E2 receptor. P43116. EP2-expressing cells, cAMP HTRF FRET, PGE2 co-stimulation. induction, % at 25 µM. 0.83% of 260,000 active;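 active = compounds whose cAMP rise, as percent of the full-agonist control response, exceeds 60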;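 note: rat C6 glioma line stably carrying human EP2 under a CMV promoter; the protocol text gives 20 µM as final concentration; 100% = response of wells given 1 µM PGE2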
CHT allo act – human CHT allosteric activation | Q9GZV3 | CHT-expressing cells, membrane potential dye, choline EC20; hits give high values; LV-AA mutant CHT in HEK293 cells | B-score at 10 µM | 0.49% of 310,000 active | AID 488977;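 active = initial fluorescence not abnormally high and integrated response B-score, plate-corrected, over 3 SD above library mean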
Target sequence (Q9GZV3 whole entry, looked up): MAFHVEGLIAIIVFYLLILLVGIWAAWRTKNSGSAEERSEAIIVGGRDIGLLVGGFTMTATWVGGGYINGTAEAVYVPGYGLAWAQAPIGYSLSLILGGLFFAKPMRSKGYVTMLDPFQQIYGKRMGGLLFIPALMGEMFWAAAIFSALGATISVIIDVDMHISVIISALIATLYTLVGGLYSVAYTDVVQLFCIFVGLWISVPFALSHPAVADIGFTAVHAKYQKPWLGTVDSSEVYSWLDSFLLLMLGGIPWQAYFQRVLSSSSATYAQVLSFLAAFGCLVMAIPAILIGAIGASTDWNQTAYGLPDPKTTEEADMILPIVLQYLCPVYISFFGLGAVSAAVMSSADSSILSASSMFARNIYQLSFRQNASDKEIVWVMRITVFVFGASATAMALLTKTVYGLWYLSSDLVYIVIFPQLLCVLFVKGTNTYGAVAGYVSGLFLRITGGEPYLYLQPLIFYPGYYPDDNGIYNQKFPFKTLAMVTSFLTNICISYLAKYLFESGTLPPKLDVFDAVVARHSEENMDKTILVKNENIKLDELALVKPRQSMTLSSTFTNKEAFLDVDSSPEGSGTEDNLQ
CHT block – human CHT choline transport inhibition. Q9GZV3. CHT-expressing cells, membrane potential dye, choline response; hits give low values. B-score at 10 µM. 0.86% of 310,000 active. AID 488975;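 active = B-score over 3 SD under the library average, and starting fluorescence ratio not unusually high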;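 note: choline stimulus applied at its EC90 after an EC20 pre-addition; B-score computed on integrated fluorescence ratio after choline addition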
CHT activ conf – confirmation of human choline transporter (CHT) activators. 91% of 2,500 active. activation, % at 10 µM. CHT-expressing cells, membrane potential dye fluorescence (FDSS); % of choline EC20–EC90 response window; HEK293 expressing CHT LV-AA mutant; choline added at its EC20. shares compounds with CHT allo act. AID 504833;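 active = primary screen active, with duplicate mean activation above negative control mean plus 3 SD, cut at about 11% in these data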
HEK293 MP dye – CHT activator counter-screen hit in parental HEK293 cells. shares compounds with CHT allo act. membrane potential dye fluorescence (FDSS); measured after EC20 choline addition. ratio readout change at 10 µM, hits read low. 62% of 2,500 active. AID 623908;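 active = duplicate-averaged ratio beyond 3 SD from buffer wells, up or down, though filed actives are nearly all decreases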
The depositor's hits bear a star; i = inactive; . = no result given. A selection: hits, their analogues and other compounds. The true share with any hit is near 2%.

SMILES	EP2 antag	EP2 mod	CHT allo act	CHT block	CHT activ conf	HEK293 MP dye
O=C(COC(=O)c1cc[n+]([O-])cc1)Nc1ccc(Cl)cc1[N+](=O)[O-]	3	14	i	i	20*	-44*
COc1ccc(S(=O)(=O)N2CCC(O)(c3ccccn3)CC2)cc1	.	-32	.	.	.	.
CCCC(=O)N(Cc1cc2cc(OC)ccc2[nH]c1=O)C(C)C	8	45	.	.	.	.
CCCCCOc1ccc(Br)cc1/C(C)=N/NC1=NCCN1	.	-5	8.7*	i	55*	i
Cc1nc2ccc(Br)cc2c2c1CC(CO)O2 (stereo unspecified)	.	.	6.9*	i	53*	-53*
CN(C)CCNc1nc2c(c(=O)[nH]c(=O)n2C)n1CC(O)COc1ccc(Cl)cc1Cl (stereo unspecified)	17	-7	8.9*	i	51*	-45*
Cc1cnc(C(=O)Nc2cc(S(=O)(=O)N3CCOCC3)ccc2N2CCN(C)CC2)cn1	7	-17	9.7*	i	51*	-57*
O=C(CC1CCCCC1)NCc1ccc2c(c1)OCO2	12	-11	.	.	.	.
Cc1cc2[nH]c(=O)c(=O)[nH]c2cc1S(=O)(=O)Nc1ccccc1F	.	.	7.7*	i	3	i
CCN(CC)CCNc1ccc(CO)c2sc3ccccc3c(=O)c12	17	-51	6.4*	i	44*	-49*
CCOC(=O)Cn1c2c(c(=N)c3ccccc31)CCC2	10	9	i	i	65*	-51*
COc1cc(C)cc(OC)c1/C=C/C(=O)O	6	24	.	.	.	.
OC1(c2ccccc2)CCN(Cc2ccc(OCc3ccccn3)cc2)C1 (stereo unspecified)	10	-80	.	.	.	.
Cc1cc(N2CCN(C3CCCCC3)CC2)n2nc(C)nc2n1	6	5	8.9*	i	56*	-56*
CCN(Cc1ccncc1)Cc1cn(C)nc1-c1ccc(Oc2ccccc2)cc1	3	-22	i	i	19*	i
CCN1CCN(C(=O)C(=O)c2cn(CC(=O)N(CC)CC)c3ccccc23)CC1	.	.	i	i	44*	i
COCCNC(=O)c1cn(C[C@H]2CCCN(C(=O)c3cscn3)C2)nn1	10	-29	.	.	.	.
CCC[n+]1c(C)sc2c3c(ccc21)CCCC3	11	-7	11*	i	82*	-69*
CCOc1ccc(C(=O)Nc2cc(C)on2)cc1OCC	9	10	i	i	46*	-35*
CCC(=O)NCCc1nc2cc(NC(=O)c3cccc([N+](=O)[O-])c3)ccc2n1C	.	.	i	i	32*	-26*
CSc1nc(NCCCO)c2c3c(sc2n1)CN(C)CC3	7	4	i	i	41*	-47*
C=CCn1cc(C(=O)OCC)c(=O)c2ccc(F)cc21	6	-3	i	i	37*	-43*
COCCNc1cc(C)c(C#N)c2nc3ccccc3n12	16	-20	i	i	24*	-49*
Cc1nc2ccccc2c2oc(C(=O)NCCN3CCCCC3C)cc12 (stereo unspecified)	11	-10	i	i	34*	i
C=CCn1c(SCC(=O)O)nnc1-c1cccc(Cl)c1	11	3	6.6*	i	-1	i
SMILES	EP2 antag	EP2 mod	CHT allo act	CHT block	CHT activ conf	HEK293 MP dye
COCCCNc1ncnc2ccc(C)cc12	16	-5	i	i	18*	-34*
CCOC(=O)C1CCCN(c2c(NCCC(C)C)c(=O)c2=O)C1 (stereo unspecified)	6	17	i	i	.	.
CCCCCn1c(CN2CCN(C)CC2)nc2c1c(=O)n(C)c(=O)n2C	.	-9	i	i	46*	-36*
CCCc1cc(=O)[nH]c(SCC(=O)N2CCC(C)CC2)n1	.	.	i	i	.	.
N=C(N)c1ccc(O)cc1	6	9	i	i	.	.
CCOC(=O)N1CCN(C(=O)c2ccc(N(Cc3ccc(Cl)cc3)S(C)(=O)=O)cc2)CC1	.	.	8.8*	i	2	i
COc1ccccc1NC(=O)CSc1nnc(-c2cccnc2)o1	7	-8	.	.	.	.
Cn1c(=O)c2c(nc(N3CCOCC3)n2CCCNC2=NCCCCC2)n(C)c1=O	5	7	8.4*	i	60*	-63*
COc1ccc(F)c(CN(CCCn2ccnc2)Cc2ccc(C)o2)c1	7	-18	.	.	.	.
COc1cc2[nH]c(=O)c(C(=O)NC3CCCCC3)c(O)c2cc1OC	9	-7	.	.	.	.
Cc1ccc(C(C(=O)NC2CCCCC2)N(Cc2ccco2)C(=O)Cc2c[nH]c3ccccc23)o1 (stereo unspecified)	5	54	6.4*	i	26*	i
COc1ccccc1CNC(=O)Cn1nc(-c2ccc(C)o2)cc(N)c1=O	5	-31	.	.	.	.
CC1CCCC(C)N1C(=O)c1cc(Cl)ccc1Cl (stereo unspecified)	9	22	.	.	.	.
CC1CCN(c2nc3c(c(=O)[nH]2)CN(Cc2ccc4ncccc4c2)CC3)CC1	4	-32	.	.	.	.
COCC1CCN(Cc2cn[nH]c2-c2ccc(OC)cc2F)C1 (stereo unspecified)	8	-9	i	i	21*	i
COCCCNC(=O)/C(C#N)=C/c1c(N2CCN(c3ccc(OC)cc3)CC2)nc2c(C)cccn2c1=O	.	.	i	i	.	.
NNC(=O)c1ccc(-c2cccc([N+](=O)[O-])c2)o1	8	-47	i	i	15*	-23*
CC(=O)C1=C(O)C(=O)N(CC#N)C1c1ccc(C(C)C)cc1 (stereo unspecified)	17	8	.	.	.	.
Nc1ccc(N2CCCC2)c(C(=O)O)c1	9	-3	.	.	.	.
Cc1occc1-c1nnc(SCC(=O)NC2CCCC2)n1Cc1ccco1	10	9	.	.	.	.
COC(=O)/C(=N/Nc1ccc(C)cc1)N1CCCc2ccccc21	3	-3	8.1*	i	-1	i
Cc1cccnc1NC(=O)/C=C/c1ccc2c(c1)OCO2	35	-12	i	i	44*	-40*
CN1CCN(Cc2cc(=O)oc3cc4c(cc23)CCC4)CC1	3	-10	i	i	22*	-49*
